Screening results: PubChem, National Center for Advancing Translational Sciences (NCATS)
Rows were chosen to be rich in hits. Some 3.3% of all compounds tested hit in one or more screens of this group.
LDHA block: qHTS assay for inhibitors of human lactate dehydrogenase | L-lactate dehydrogenase A chain (Homo sapiens), P00338 | purified LDHA, NADH/diaphorase-resazurin fluorescence; stronger effect = lower value | activity change, % (values are at about 110 or 230 µM) | actives 0.15% (n = 480,000) | AID 1347041, 2019; in the data active means activity change below about -30%; inconclusive means mostly about -25% to -30%;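 further: plate controls were DMSO wells for no effect and wells without enzyme for full effect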
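Human LDH5 at 2 nM final in Tris HCl pH 7.4 with 0.06 mM NADH and 0.2 mM pyruvate, reacted 5 minutes at room temperature. Remaining NADH coupled via diaphorase/resazurin; resorufin fluorescence read at 0 and 20 minutes, normalized to enzyme-free and DMSO wells.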
PI4K2A inh: qHTS for small molecular inhibitors of PI4K2A; purified PI4K2A, ADP-Glo luminescence, 1 h; stronger effect = lower value; activity change, negative = inhibition, % at 76.9 µM; actives 0.13% (n = 420,000); in the data active means activity change below about -50%; inconclusive means mostly about -30% to -49%;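 further: -100% = wells without enzyme as full effect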
Target sequence (Q9BTU6 whole entry, looked up): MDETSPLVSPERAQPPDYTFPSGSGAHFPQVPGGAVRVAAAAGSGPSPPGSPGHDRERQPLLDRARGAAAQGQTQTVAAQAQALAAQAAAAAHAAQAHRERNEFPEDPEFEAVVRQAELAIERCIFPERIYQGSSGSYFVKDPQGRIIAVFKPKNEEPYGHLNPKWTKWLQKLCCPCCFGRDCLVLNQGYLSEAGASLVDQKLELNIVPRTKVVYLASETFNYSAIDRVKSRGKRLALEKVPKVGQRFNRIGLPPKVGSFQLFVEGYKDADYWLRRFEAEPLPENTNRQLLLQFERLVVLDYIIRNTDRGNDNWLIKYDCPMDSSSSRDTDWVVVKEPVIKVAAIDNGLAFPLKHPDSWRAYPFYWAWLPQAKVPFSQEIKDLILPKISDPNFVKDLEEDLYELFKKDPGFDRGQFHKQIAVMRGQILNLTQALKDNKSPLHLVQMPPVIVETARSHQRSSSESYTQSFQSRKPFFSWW
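ADP-Glo luminescence measured ADP generated by PI4K2A enzyme (4 ug/mL before mixing) with 1.2 mM PI substrate (pre-mix) and 300 microM ATP (pre-mix). Tris pH7.5 buffer with MgCl2, Triton X-100; 1 h reaction at ambient temperature.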
DRD3 agonist: qHTS of D3 Dopamine Receptor Agonist: qHTS; D(3) dopamine receptor (Homo sapiens), P35462; D3R DiscoveRx beta-arrestin cells, luminescence, 90 min; max activation, %; actives 0.58% (n = 410,000); AID 652048, 2013; in the data active means max activation above about 30%; further: 0% is about no effect
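Agonist-mode cell screen: cells plated at 1500/well and incubated overnight at 37 °C, then exposed to library compounds for 90 min at 37 °C. Detection reagent was added for 30–60 min at room temperature, and luminescence was read.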
PI5P4K alpha inh: qHTS for Inhibitors of phosphatidylinositol 5-phosphate 4-kinase (PI5P4K). Phosphatidylinositol 5-phosphate 4-kinase type-2 alpha (Homo sapiens), P48426. PI5P4Kalpha enzyme, ADP-Glo luminescence, 60 min; stronger effect = lower value. max response, %. actives 1.2% (n = 330,000); active means max response of -50% or lower; inconclusive means between -30% and -50%; inactive means -30% or higher; further: value at the top dose of about 77 µM; on the % scale 0 is the no-effect control and ±100 the full control effect
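qHTS, 1536-well: enzyme/substrate mix, compound by pin tool, 5 microM ATP final; RT 60 min; ADP-Glo reagents 1 (45 min) then 2 (30 min); luminescence.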
D3 antag: qHTS of D3 Dopamine Receptor Antagonist: qHTS | D(3) dopamine receptor (Homo sapiens), P35462 | D3R cells, DiscoveRx beta-arrestin luminescence, antagonist mode; stronger effect = lower value | max response, negative = inhibition, % | actives 2.5% (n = 360,000) | AID 652054, 2013; in the data active means max response below about -50%; inconclusive means no clear call, values can overlap the other calls; further: on the % scale 0 is the no-effect control and ±100 the full control effect
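Cells plated overnight at 1500 cells/well, then exposed to library compounds with dopamine controls for 90 minutes at 37 degrees C. DiscoveRx reagent added for 30–60 minutes at room temperature; luminescence read, quantitative HTS format.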
* marks the source's active call; other numbers are inactive results; ? = inconclusive; . = not tested or not shown.

SMILES | LDHA block | PI4K2A inh | DRD3 agonist | PI5P4K alpha inh | D3 antag
O=C(Cn1ncc2c([nH]c3ccccc32)c1=O)NCCCN1CCN(c2ccccc2)CC1 | -2 | -3 | 6 | 0 | -63*
O=c1c2ccccc2[nH]c(=S)n1CCCN1CCN(c2ccccc2F)CC1 | -6 | -10 | 9 | -5 | -99*
O=C(NCCCN1CCN(c2ccccc2F)CC1)C1CCC(=O)N1C1CCCC1 (configuration not stated) | -4 | -2 | 1 | 1 | -87*
N#Cc1ccc(/C=N/Nc2ccc(S(=O)(=O)Nc3cccc(Cl)c3)cc2[N+](=O)[O-])cc1 | -3 | . | . | . | .
Oc1c(Br)cc(Br)cc1C=Nc1ccc2c(c1)OCO2 | 16 | -6 | 2 | ? | -128*
CCN1CCN(S(=O)(=O)c2ccc(NC(=O)c3nc(-c4ccccc4)oc3C)cc2)CC1 | 4 | . | . | . | .
CC1CCN(CCCNC(=O)c2coc3nc4ccccc4nc23)CC1 | 2 | 1 | -1 | -2 | -78*
Cc1ccc(S(=O)(=O)NC(CC(C)C)C(=O)NCC(c2ccco2)N2CCCCC2)cc1 (configuration not stated) | 0 | -1 | -25 | 1 | -79*
CCOC(=O)c1ccc(NC(=O)c2nc[nH]c2C(=O)NCCCCCNC(=O)OC(C)(C)C)cc1 | -4 | -2 | 52* | -9 | 116
c1ccc(CC2CNc3ccccc3CN2)cc1 (configuration not stated) | -1 | -3 | -5 | -3 | -52*
CCOC(=O)N1CCN(Cc2nc3c(c(=O)[nH]c(=O)n3C)n2CCC(C)C)CC1 | 7 | . | . | . | .
O=C1NC(=O)/C(=C/c2cccc3ccccc23)S1 | -12 | 7 | 4 | -28 | 5
CCCCN(CCCC)c1nc(-c2ccccc2)cc(-c2ccccc2)c1C#N | 2 | . | . | . | .
Cc1nn(C2CCS(=O)(=O)C2)c(C)c1C=O (configuration not stated) | -12 | 0 | 4 | -67* | -1
O=C(Nc1ccccc1)c1nc[nH]c1C(=O)NCCNC(=O)c1[nH]cnc1C(=O)Nc1ccccc1 | -3 | -3 | 69* | 0 | 134
Cc1cccc(C)c1NC(=O)CSc1nnc(-c2cccs2)n1-n1cccc1 | 4 | . | . | . | .
COc1cc2cc3c(N)c(C(=O)NCc4ccco4)sc3nc2cc1OC | 4 | -8 | 4 | -10 | 14
COCCn1cnc2c1c(=O)n(CC(O)COc1ccc(C(C)(C)C)cc1C)c(=O)n2CC(C)C (configuration not stated) | 1 | . | . | . | .
Cc1ccc(CCNC(=O)C2CC2)o1 | 13 | . | . | . | .
O=C(N/N=C/c1ccccc1C(=O)O)c1cccc(S(=O)(=O)N2CCOCC2)c1 | -1 | -3 | -2 | 1 | -1
COc1ccc(-c2coc3cc4oc(=O)c(CC(=O)O)c(C)c4cc23)cc1 | -4 | -5 | 1 | -4 | 13
Cc1cc(C(=O)COC(=O)c2cc(Cl)c(O)c(Cl)c2)c(C)n1C | -7 | -7 | 3 | -64* | 6
COc1ccc(CNC(=O)CSc2ccsc2[N+](=O)[O-])cc1 | -3 | -12 | -8 | -50* | -20
Cc1cc(O)c(CN(C)C)c2c1C(=O)/C(=C/c1ccco1)O2 | 3 | -15 | 4 | -23 | 3
O=C(/C=C/c1ccc(Br)cc1)c1ccc(O)cc1 | 10 | . | . | . | .
SMILES | LDHA block | PI4K2A inh | DRD3 agonist | PI5P4K alpha inh | D3 antag
COc1cc(NC(=O)c2ccccc2)c(C)cc1NC(=O)CSc1nnc(-c2cnccn2)n1-c1ccc(C)cc1 | . | 2 | . | . | .
O=C(NCCC(=O)N1CCCC(C(F)(F)F)C1)c1ccc(Cl)cc1 (configuration not stated) | 3 | . | . | . | .
COc1ccc(Cn2c(=O)c3[nH]cnc3n(-c3ccccc3C)c2=O)cc1 | -1 | -7 | 24 | -2 | 5
Cc1cccc(-c2nc(S(=O)(=O)c3ccc(F)cc3)c(NCCCN3CCOCC3)o2)c1 | -2 | -8 | -12 | 1 | -73*
O=C(CN1CCN(c2ccccc2)CC1)c1ccc2cc[nH]c2c1 | -10 | 3 | 2 | -4 | -63*
CCC(=O)N1CCc2cc(S(=O)(=O)NC(C(=O)NCc3ccc(F)cc3)C(C)C)ccc21 (configuration not stated) | -5 | 0 | -2 | . | -16
COc1ccc(C(CNC(=O)CCNS(=O)(=O)c2ccc(Br)cc2)N2CCCC2)cc1 (configuration not stated) | 0 | -3 | -34 | 4 | -50*
CC1(C(=O)NS(=O)(=O)c2cccc(OC(F)F)c2)CCN1C(=O)c1cccc(F)c1 (configuration not stated) | -8 | 0 | -6 | 0 | -6
COc1ccc(Cl)cc1-c1n[nH]c(=S)n1C1CCCCC1 | -4 | 0 | -2 | -5 | -60*
O=c1cc(CSc2ccccc2)[nH]c2ccccc12 | -4 | 7 | -1 | 2 | -7
CCOC(=O)CSC1=C(C#N)C(=O)NC(c2ccc(OC)cc2)S1 (configuration not stated) | -1 | -14 | -4 | -63* | -58*
Cc1ccc2c(c1)c1ncnc(N3CCOCC3)c1n2C | -3 | -4 | 6 | 4 | 0
CCCCCCC(=O)Nc1cc2c(C)cc(=O)oc2cc1C | 1 | 6 | 0 | 4 | -15
Cc1cc(Cl)ccc1NS(=O)(=O)c1cc(-c2c(C)nn3c2NC(=O)CCC3=O)ccc1C | -12 | . | . | . | .
Cc1ccc(NC(=O)CCSc2nc(-c3ccc4c(c3)OCO4)cc(C(F)(F)F)n2)c(C)c1 | -3 | -4 | 56* | . | .
c1ccc(CNCC2COc3ccccc3O2)cc1 (configuration not stated) | -7 | 5 | 19 | -9 | 0
Cc1ccc(Nc2cc(C)c3ccccc3n2)c(C)c1 | 3 | . | . | . | .
N#Cc1c(NC(=O)CSc2nc(C(F)(F)F)nc3ccccc23)sc2c1CCC2 | 4 | . | . | . | .
CSc1cccc(NC(=S)N(CCCN2CCCC2)Cc2cccs2)c1 | -8 | 3 | -20 | 4 | -64*
O=C(O)CSC(SCC(=O)O)c1ccc(Cl)cc1 | 6 | . | . | . | .
C/C(=N\NC(=O)c1ccc(O)cc1)c1ccc2c(c1)Nc1ccccc1S2 | 2 | -2 | 5 | -77* | 1
O=C(O)Cn1cc(C(C(=O)O)N2CCN(Cc3cccc(Cl)c3)CC2)c2ccc(F)cc21 (configuration not stated) | -4 | . | . | . | .
